An excerpt weighted towards active compounds, which were near 19% of everything screened.
uPA surface inh = cell surface uPA generation inhibition | 330,000 tested, 0.31% active | cell surface uPA generation assay, qHTS | AID 540303 | Potency, µM (highest dose often 38.3 µM), for the others: at the top dose activity change, negative = inhibition, hits mostly inhibitors; active = well fitted inhibition curve with a large enough effect; inconclusive = small, poorly fitted or top-dose-only effect; inactive = no such curve, though single readings can be large or run the other way; tested in mouse RAW 264.7 cells; note: potency is the fitted concentration of half-maximal effect; nearly all actives have a fitted effect of over 55% in size
DT40 TDP1 CPT = DT40-hTDP1 cell growth loss with CPT | chicken DT40 Tdp1-/-;hTDP1 cells + 20 nM CPT, ATP luminescence, 48 h | Potency, µM (highest dose often 46.2 µM), without a hit: top-dose activity change, negative = growth inhibition, most hits filed as inhibitors | 420,000 tested, 12% active; note: potency is the fitted concentration of half-maximal effect; nearly all actives have a fitted effect of over 55% in size
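Chicken DT40 Tdp1-/- cells complemented with human TDP1, 400 cells/well, exposed to compounds plus 20 nM camptothecin for at least 48 h at 37 C; viability read as ATP content by CellTiter-Glo luminescence.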
HT1080NT lethal = kills 2HG-producing HT-1080-NT fibrosarcoma cells; HT-1080-NT fibrosarcoma viability, CellTiter-Glo ATP luminescence, 48 h; 360,000 tested, 1.6% active; Potency, µM (top dose mostly 46.1 µM), inactives show top-dose activity, negative = less viability, hits mostly cytotoxic; AID 686970;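 note: NT is the 2HG producing partner of a matched IDH1 knockdown line; potency is the fitted concentration of half-maximal effect; 0% = DMSO-treated cells and -100% = media-only wells without cells; nearly all actives have a fitted effect of over 55% in size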
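Fibrosarcoma NT cells, 750 per well in 5% FBS RPMI, were exposed to compound for 48 hours. Viability: CellTiter-Glo luminescence.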
IL1B secr inh = inhibitors of inflammasome signaling (IL-1 beta secretion). 360,000 tested, 4.7% active. THP-1 LPS/ATP IL-1B secretion, AlphaLISA, 16 h; hits give low values. activity change, % at 57.5 µM. AID 743279; in the data active = activity change below about -50%; inconclusive = mostly about -30% to -49%
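THP-1 cells pretreated 1 hr with compounds (up to 57.5 uM final), then stimulated with LPS (250 ng/mL final) plus ATP (1.25 mM final); secreted IL-1B measured by AlphaLISA after 16 hr, decreased signal indicating inhibition.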
TDP1 cell noCPT = qHTS for Inhibitors of human tyrosyl-DNA phosphodiesterase 1 (TDP1): qHTS in cells in absence of CPT; DT40 Tdp1-/- hTDP1 cells, no CPT, ATP luminescence, 48 h; Potency, µM (doses to about 46.2 µM), for the others: at the top dose activity change, negative = growth inhibition, hits mostly inhibitors; 420,000 tested, 15% active; note: potency is the fitted concentration of half-maximal effect; nearly all actives have a fitted effect of over 55% in size
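Growth of hTDP1-complemented DT40 Tdp1-knockout cells is measured by ATP luminescence after at least 48 hr compound exposure at 37 °C, with DMSO substituting for the 20 nM CPT used in the parallel screen.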
HT1080 IDH1KD tx = HT-1080 IDH1 knockdown cell toxicity (counter line) | HT-1080 IDH1 knockdown viability, ATP luminescence, 48 h | 360,000 tested, 2% active | Potency, µM (top dose mostly 46.1 µM), for inactives: at the highest dose activity, negative = toxicity, actives largely listed as cytotoxic;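 note: potency is the fitted concentration of half-maximal effect; 0% = DMSO wells and -100% = cell-free medium wells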
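Viability of IDH1-knockdown HT-1080 fibrosarcoma cells was assessed by CellTiter-Glo after 48 h at 37 °C with titrated compound; concentration-effect curves were classified by fit quality and response size.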
The depositor's hits bear a star; ? = inconclusive; / = not tested or not shown; [ ] = another dose, or the depositor's remark. Unless noted, calls come from the whole dose curve; as a rule, active = well fitted curve in the direction sought with a large enough effect; inconclusive = small, poorly fitted or top-dose-only effect, or another doubt; inactive = no such curve, though single readings can be large; an effect the other way counts as inactive or inconclusive. Unless noted, % is set by controls: 0 for no effect and ±100 for the full control effect.

SMILES	uPA surface inh	DT40 TDP1 CPT	HT1080NT lethal	IL1B secr inh	TDP1 cell noCPT	HT1080 IDH1KD tx
CCN(CC)CCOc1ccc2c(c1)C(=NO)c1cc(OCCN(CC)CC)ccc1-2	?	18µM*	10µM*	-105*	18µM*	7.1µM*
CCCC(=O)O[C@]1(C(=O)COC(=O)CC)CC[C@H]2[C@@H]3CCC4=CC(=O)CC[C@]4(C)[C@H]3[C@@H](O)C[C@@]21C	/	-21%	/	/	-28%	/
CCCOC(=O)c1ccc(Oc2cn[nH]c2-c2ccc(O)cc2O)cc1	-2%	?	18µM*	18	?	-4%
COc1ccc(OC)c(NC(=O)Cn2cc(C(=O)c3ccco3)c3ccccc32)c1	-8%	?	-10%	-21	16µM*	0%
c1cnc2cc3c(cc2n1)[C@@H]1CNC[C@H]3C1	/	2%	/	/	6%	/
CC[C@]12c3[nH]c4ccc(Cl)cc4c3CCN1C(=O)[C@@H](CC(=O)NCCc1ccccn1)C[C@@H]2C(=O)N1CCN(C(=O)C2CC2)CC1	15%	?	1%	10	?	2%
O=C(CN1CCC(C(O)(c2ccccc2)c2ccccc2)CC1)Nc1cc(Cl)ccc1Cl	-2%	?	-9%	-67*	20µM*	-16%
O=C(Nc1ncc(Cc2ccccc2)s1)C1CCCO1 (stereo not drawn)	-25%	6%	3%	-9	-14%	1%
CCCC(=O)Nc1ccc2nc(SCC(=O)N3CCCC3)sc2c1	1%	-26%	9%	7	?	3%
CN[C@H]1C[C@H]2c3[nH]c4ccc(-c5ccc(OC)cc5)cc4c3CCN2C(=O)[C@H]1[C@H](C)O	/	2.6µM*	8.2µM*	?	3.3µM*	13µM*
CCCN1Cc2cccc(C(=O)NCCc3cccc(C)c3)c2C1=O	-7%	?	-1%	-9	?	0%
CCOc1ccccc1Oc1cn[nH]c1-c1ccc(O)cc1O	-1%	-21%	-21%	11	?	-1%
CC(C)(C)c1ccc(C(=O)Nc2ccc(NC(=O)C(=O)O)cc2)o1	-33%	-3%	6%	8	2%	5%
O=C(COC(=O)c1cc(=O)[nH]c2ccccc12)Nc1ccccc1F	5%	-5%	7%	-1	-3%	11%
O=C(CC(=O)NCc1ccc(Cl)cc1)NCc1ccc(Cl)cc1	2%	2%	?	1	-2%	-10%
Cc1cccc(CN(C)C[C@H]2OCc3cnnn3CCCC(=O)N([C@@H](C)CO)C[C@@H]2C)c1	/	2%	18%	7	-21%	0%
COc1cc(=O)n2c(c1C(=O)N(C)Cc1nonc1C)CCN(Cc1ccc(F)cc1)CC2	/	6%[9.04 µM]	/	/	-15%	/
CCCCCCCCCCCCCCCC(=O)O[C@H](CC(=O)O)C[N+](C)(C)C	/	?	/	/	30µM*	/
CN(CC(=O)Nc1ccccc1Cl)C(=O)c1cc2c(s1)CCCCC2	6%	?	-16%	-3	16µM*	-17%
CCOc1cc(C=NNC(=O)N(c2ccccc2)c2ccccc2)ccc1O	/	29µM*	?	-16	16µM*	?
CC(=O)N1CCN(c2ccc(NCc3cccc4ccccc34)cc2)CC1	-2%	?	-20%	-76*	?	-3%
Cc1ccc(S(=O)(=O)N2CCN(C(=O)COC(=O)c3cnc(C)cn3)CC2)c(C)c1	-1%	12%	3%	2	-3%	23%
Cn1cccc1C(=O)N1CCC2(CCCN(C(=O)Nc3cccc(C#N)c3)C2)CC1	/	-4%	/	/	-23%	/
COc1ccc(OC)c(NC(=O)CC2C(=O)NCCN2C(=O)c2ccccc2)c1 (stereo not drawn)	2%	0%	2%	21	-23%	10%
